Where “and” joins values, the source holds several entries; their conditions need not be identical. Identical values can stand only once. Counter-ions that a name gives are not always drawn.
Experiments:
Assay in all cases: Euclidean distance of Cell Painting phenotypic profile (signed KS, 77 features) to DMSO centroid (dimensionless distance); 5 or 10 uM (library dependent); higher = stronger phenotypic change vs DMSO (phenoactivity)
Details in all cases: 48 h
786-O = tested on: 786-O
Method in brief: (§1)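 Phenoactivity is computed as Euclidean distance to the median vehicle profile. The profiles, drawn from 77 Harmony features scored as signed Kolmogorov-Smirnov statistics versus same-plate vehicle wells, were corrected for plate position, correlation-weighted and replicate-averaged at the top dose. Stained cells were imaged confocally at 20X (9 fields/well) after 48 h with library compounds at 10 or 5 uM, 0.1% DMSO final, in five cancer lines and a healthy fibroblast line.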

A549 = tested on: A549
Method in brief: as §1

DU145 = tested on: DU145
Method in brief: as §1

FB = tested on: FB
Method in brief: as §1

HEPG2 = tested on: HEPG2
Method in brief: as §1

OVCAR4 = tested on: OVCAR4
Method in brief: as §1

SMILES	Euclidean distance (786-O)	Euclidean distance (A549)	Euclidean distance (DU145)	Euclidean distance (FB)	Euclidean distance (HEPG2)	Euclidean distance (OVCAR4)
S=C(NCc1ccc2c(c1)OCO2)N1CCN(c2ncnc3c2oc2ccccc23)CC1 [Amuvatinib (MP-470)]	1.2	1.72	1.25	1.07	2.14	1.2
COc1cccc(-c2cc(=O)c3ccccc3o2)c1N	1.16	1.4	0.841	0.911	1.94	0.844
CC1=Nc2ccc(Cl)cc2S(=O)(=O)N1 [Diazoxide]	1.25	0.782	1.19	1.21	1.01	1.25
COc1cccc(OC)c1C(=O)OCc1cc(O)ccc1O[C@@H]1O[C@H](CO)[C@@H](O)[C@H](O)[C@H]1O [Curculigoside]	0.665	0.731	0.819	0.662	0.446	1.36
O=C(O)CCCC[C@@H]1CCSS1 (racemic) [Thioctic acid]	1.09	0.518	1.41	0.755	0.413	0.684
O=C(CO)[C@@H](O)[C@H](O)[C@H](O)CO [Fructose]	1.08	0.996	0.637	0.813	0.424	1.17
CO[C@@H](C)Cn1c(=O)n(C)c2cnc3ccc(-c4cncc(C(C)(C)O)c4)cc3c21	3.52	4.06	2.18	4.79	2.61	3.29
COc1cc(Nc2ncc3c(n2)-c2ccc(Cl)cc2C(c2c(F)cccc2OC)=NC3)ccc1C(=O)O [Alisertib (MLN8237)]	2.85	3.22	2.99	3.08	2.23	2.8
COCCCOc1ccnc(C[S+]([O-])c2nc3ccccc3[nH]2)c1C (centres undefined) [Rabeprazole]	1.5	0.662	0.942	1.03	1.49	0.928
CCCCOc1ccc(C(=O)Nc2ccc(F)cc2F)cc1	1.45	1.45	1.14	1.28	0.872	1.5
CC(=O)[C@H]1CC[C@H]2[C@@H]3CC=C4C[C@@H](O)CC[C@]4(C)[C@H]3CC[C@]12C [Pregnenolone]	1.29	1.07	0.872	1.07	0.703	1.03
CC[C@H]1OC(=O)[C@H](C)[C@@H](O[C@H]2C[C@@](C)(OC)[C@@H](O)[C@H](C)O2)[C@H](C)[C@@H](O[C@@H]2O[C@H](C)C[C@H](N(C)C)[C@H]2O)[C@](C)(OC)C[C@@H](C)C(=O)[C@H](C)[C@@H](O)[C@]1(C)O [Clarithromycin]	0.952	0.722	0.938	0.905	0.629	0.909
CC1=C[C@H](O)CC(C)(C)[C@H]1/C=C/C(C)=C/C=C/C(C)=C/C=C/C=C(C)/C=C/C=C(C)/C=C/C1=C(C)C[C@@H](O)CC1(C)C [lutein]	0.901	0.452	1.78	0.947	1.18	1
COc1cc2c(Oc3ccc4[nH]c(C)cc4c3F)ccnc2cc1OCC1(N)CC1 [Anlotinib (AL3818) dihydrochloride]	3.26	3.7	2.73	3.46	3.11	3.17
C#Cc1cccc(Nc2ncnc3cc(OC)c(OCCCCCCC(=O)NO)cc23)c1	3.46	4.62	2.02	3.43	1.85	1.93
OCC(CO)N[C@H]1C[C@](O)(CO)[C@@H](O)[C@H](O)[C@H]1O [Voglibose]	0.92	0.919	0.846	0.977	1.06	1.34
O=C(O)CSc1nnc(Br)n1-c1ccc(C2CC2)c2ccccc12 [Lesinurad]	0.529	0.673	0.762	0.983	1.61	0.826
CCC(CC)CC1(C(=O)Nc2ccccc2SC(=O)C(C)C)CCCCC1	1.26	1.07	0.832	1	0.428	0.986
COc1cccc(N2CCN(C3=Nc4c(F)cccc4C(CC(=O)O)N3c3cc(C(F)(F)F)ccc3OC)CC2)c1 (centres undefined) [Letermovir(AIC246)]	1.22	1.44	0.984	0.978	0.523	1.01
CC(C)(C)NS(=O)(=O)c1cncc(-c2cc(F)c3nc(N)nn3c2)c1	0.676	0.836	1.2	1.61	0.94	1.09
CN1CCCN=C1/C=C/c1cccs1 [Pyrantel Pamoate]	1.65	0.995	0.771	1.28	0.805	1.2
COc1cccc2c1C(=O)c1c(O)c3c(c(O)c1C2=O)C[C@@](O)(C(=O)CO)C[C@@H]3O[C@H]1C[C@H](N)[C@H](O)[C@H](C)O1 [Doxorubicin (Adriamycin)]	4.79	5.36	4.79	5.17	4.55	5

SMILES	Euclidean distance (786-O)	Euclidean distance (A549)	Euclidean distance (DU145)	Euclidean distance (FB)	Euclidean distance (HEPG2)	Euclidean distance (OVCAR4)
CCN(CC)CCCC(C)Nc1nc(C)cc(Nc2ccc3nc(C)cc(N)c3c2)n1 (centres undefined)	0.637	0.976	0.753	0.932	2.01	1.16
CC(=O)O[C@H]1Cc2ccccc2N(C(N)=O)c2ccccc21 [Eslicarbazepine Acetate]	0.621	0.976	0.966	1.39	1.17	1.64
CC1=C(C(=O)O)N2C(=O)[C@@H](NC(=O)[C@H](N)C3=CCC=CC3)[C@H]2SC1 [Cephradine monohydrate]	1.65	0.779	2.12	0.776	0.698	0.618
Cc1cnc(C(=O)NCCc2ccc(S(=O)(=O)NC(=O)NC3CCCCC3)cc2)cn1 [Glipizide]	1.39	1.31	0.684	1.1	1.74	1.36
CN(C)CCOC(c1ccc(Cl)cc1)c1ccccn1 (centres undefined) [CarbinoxaMine Maleate]	1.32	0.778	1.98	1.44	0.691	0.935
Cc1cc(C)cc(OCC2CNC(=O)O2)c1 (centres undefined) [Metaxalone]	0.96	0.856	0.745	0.753	0.417	1.15
C#CCN(C)CCCOc1ccc(Cl)cc1Cl [Clorgyline HCl]	0.821	0.714	0.727	1.14	0.806	0.745
CC(=O)Nc1cccc2c1c(Sc1ccc(Cl)cc1)c(C)n2CC(=O)O	0.872	0.72	1.15	0.772	0.51	0.868
COc1ccc2cc3[n+](cc2c1OC)CCc1cc2c(cc1-3)OCO2 [Berberine HCl]	0.872	1.5	0.626	0.96	1.8	0.946
COc1ccc(-c2cc(=O)c3c(OC)c(OC)c(OC)c(OC)c3o2)cc1 [Tangeretin]	0.981	1.05	1.17	0.742	0.656	1.06
C[C@@H]1CCN(C(=O)CC#N)C[C@@H]1N(C)c1ncnc2[nH]ccc12	0.925 and 0.548	0.553 and 0.511	1.04 and 0.639	0.618 and 0.551	0.886 and 0.785	0.908 and 0.677
Cc1onc(-c2ccccc2)c1C(=O)N[C@@H]1C(=O)N2[C@@H]1SC(C)(C)[C@@H]2C(=O)O [Oxacillin sodium monohydrate]	1.39	1.09	1.47	1.11	0.665	1.37
O=C(Nc1ccc(Oc2ccc(Cl)cc2)c(Cl)c1)c1cc(I)cc(I)c1O [Rafoxanide]	1.36	1.72	1.23	1.19	1.44	1.54
CCNC(=O)c1noc(-c2cc(C(C)C)c(O)cc2O)c1-c1ccc(CN2CCOCC2)cc1	2.96	2.83	3.5	2.77	3.91	2.67
CCN(CC)Cc1cc(Nc2ccnc3cc(Cl)ccc23)ccc1O [Amodiaquine dihydrochloride dihydrate]	3.19	3.25	1.79	3.65	3.36	2.54
O=C1OCCN1/N=C/c1ccc([N+](=O)[O-])o1 [Furazolidone]	1.14	1.26	1.02	1.13	0.999	1.09
CCOC(=O)C1=C(N)Oc2ccc(Br)cc2C1C(C#N)C(=O)OCC (centres undefined)	0.871	1.18	1.12	1.03	1.03	0.791
Cc1ccc(Nc2nccc(N(C)c3ccc4c(C)n(C)nc4c3)n2)cc1S(N)(=O)=O	2.42	2.34	1.99	2.87	1.93	1.6
N#Cc1ccc(C2CCCc3cncn32)cc1 (centres undefined) [Fadrozole]	1.22	0.722	0.93	1.38	0.631	0.866
CN(C)[C@@H]1C(O)=C(C(N)=O)C(=O)[C@@]2(O)C(O)=C3C(=O)c4c(O)ccc(Cl)c4[C@@](C)(O)[C@H]3C[C@@H]12 [Chlortetracycline HCl]	1.45	0.912	1.04	0.904	0.464	1.05
OC[C@@H](O)CN1CCN(c2ccccc2)CC1 [Levodropropizine]	1.23	1.05	0.896	1.17	0.732	1.12
CC[C@@H](C)Nc1cc(C(=O)N[C@H]2C[C@H]3CC[C@@H](C2)N3c2ccc(C(=O)C3CC3)cn2)c(C)cc1C(N)=O	3.1	3.1	3.17	3.15	4.37	3.3

— the supplement of paper PMC10127200
